# Source: PubChem (National Center for Advancing Translational Sciences (NCATS))
# TDP1 cell noCPT – qHTS for Inhibitors of human tyrosyl-DNA phosphodiesterase 1 (TDP1): qHTS in cells in absence of CPT | Potency, µM (doses to about 46.2 µM), hits mostly inhibitors | AID 686978, 2013 | DT40 Tdp1-/- hTDP1 cells, no CPT, ATP luminescence, 48 h | 15% of 420,000 active; further: nearly all actives have a fitted effect of over 55% in size
#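 Growth kinetics read by CellTiter-Glo luminescence after ≥48 hr at 37 °C. Cells: DT40 Tdp1-/- stably carrying human TDP1, 400 per well, compound exposure in the absence of CPT (DMSO vehicle).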
# HT1080NT lethal – kills 2HG-producing HT-1080-NT fibrosarcoma cells; AID 686970; 1.6% of 360,000 active; HT-1080-NT fibrosarcoma viability, CellTiter-Glo ATP luminescence, 48 h; Potency, µM (titrated, usually from 46.1 µM), actives largely listed as cytotoxic;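 further: NT is the 2HG producing partner of a matched IDH1 knockdown line; nearly all actives have a fitted effect of over 55% in size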
#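 HT-1080-NT; 750 cells/well; 5% FBS RPMI; 48 h compound, 37 degrees C; CellTiter-Glo luminescence; curve fitting and curve-class assignment.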
# HT1080 IDH1KD tx – toxicity to HT-1080 IDH1 knockdown cells (counter line). 2% of 360,000 active. Potency, µM (series often up to 46.1 µM), hits mostly cytotoxic. HT-1080 IDH1 knockdown viability, ATP luminescence, 48 h
#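 Knockdown cells (IDH1KD HT-1080) received compounds 2 h after plating at 750 cells/well and were kept 48 h at 37 °C in 5% FBS RPMI. A CellTiter-Glo luminescence read gave % activity for curve fitting.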
# KB-3-1 tox – kills parental KB-3-1 adenocarcinoma cells; KB-3-1 viability, CellTiter-Glo ATP luminescence, 72 h; Potency, µM (titrated, usually from 46.1 µM), actives largely listed as cytotoxic; 1.4% of 400,000 active; AID 1347075; further: nearly all actives have a fitted effect of over 60% in size
#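 Screening of KB-3-1 cells (DMEM, 10% FBS, phenol-red free) ran from lowest to highest compound concentration; after 72 h at 37 °C viability was read luminescently and curves fitted.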
# KB-V1 cytotox – kills drug-selected multidrug resistant KB-V1 cells | KB-V1 MDR cells viability, CellTiter-Glo, 72 h | Potency, µM (top dose mostly 46.1 µM), hits mostly cytotoxic | 3.4% of 400,000 active | AID 1347076; further: nearly all actives have a fitted effect of over 60% in size
#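 qHTS viability screen in drug-selected KB-V1 MDR cells: 72 h compound treatment at 37 degrees C, ATP luminescence end point.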
# TDP1 cell CPT – growth inhibition of DT40 Tdp1-/-;hTDP1 cells with camptothecin (screen for TDP1 inhibitors) | chicken DT40 Tdp1-/-;hTDP1 cells + 20 nM CPT, ATP luminescence, 48 h | Potency, µM (titrated, usually from 46.2 µM), hits mostly inhibitors | 12% of 420,000 active; further: nearly all actives have a fitted effect of over 55% in size
#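 Cell growth measured by CellTiter-Glo luminescence after a minimum 48 h, 37 C compound exposure with 20 nM CPT in Tdp1-knockout DT40 cells stably expressing hTDP1, seeded 400/well; qHTS titration format.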
# Numbers stand for hits; n = inactive; u = inconclusive; x = no result given. A selection: hits, their analogues and other compounds. The true share with any hit is near 19%. The call rests on the fitted dose curve; in most records, active means well fitted curve in the direction sought with a large enough effect; inconclusive means small, poorly fitted or top-dose-only effect, or another doubt; inactive means no such curve, though single readings can be large; an effect the other way counts as inactive or inconclusive.
SMILES,TDP1 cell noCPT,HT1080NT lethal,HT1080 IDH1KD tx,KB-3-1 tox,KB-V1 cytotox,TDP1 cell CPT
CCC1(CC)NC(=O)N(CC(=O)Nc2ccc(OCc3ccccc3)cc2)C1=O,18µM,n,n,n,n,u
CC(C)CCn1c(N)c(S(=O)(=O)c2cccs2)c2nc3ccccc3nc21,u,22µM,u,n,21µM,u
CC(C)NC(=O)C1(O)c2ccccc2NC(=O)N1c1ccc(Cl)c(Cl)c1 (configuration not stated),n,n,n,n,n,n
C[C@@H](c1ccccc1)N1C[C@H](COCc2ccccc2)Oc2cc(N3CC[C@H](O)C3)ccc2S1(=O)=O,21µM,u,u,n,n,u
O=C(CSc1nnc(-c2ccccn2)o1)Nc1ccccc1Cl,n,n,n,n,n,n
CCc1ccccc1N(CC)C(=O)c1cc2c(s1)-c1ccccc1OC2,x,x,x,n,n,x
Cc1nc(S(=O)(=O)N(C)c2ccccc2)c(C#N)c(C)c1Cl,23µM,u,u,u,n,23µM
CCOc1ccc(CNC(=O)C2CCCN(c3nc4c(C)cc(C)cc4s3)C2)cc1 (configuration not stated),u,x,x,n,n,18.4µM
CC(C)n1c(SCC(=O)c2ccc(F)cc2)nc2c(sc3ccccc32)c1=O,n,x,x,n,n,n
N=C(N=C(N)N)N1CCc2ccccc21,13µM,n,n,n,n,u
COc1ccc(NC(=O)CSc2nccn2C)c([N+](=O)[O-])c1,n,n,n,n,n,n
Cc1cccc(C(=O)N2CCC(=O)N(C(COCc3cccc(Cl)c3)Cc3ccccc3)CC2)c1 (configuration not stated),16.4µM,n,n,u,n,u
CCOc1ccc(CNC(=O)CCc2cn(C)c3ccccc23)cc1OC,n,n,n,n,n,n
O=S(=O)(Cc1nnnn1-c1ccccc1)c1ccc(F)cc1,n,n,n,n,n,n
N#C/C(=C\c1coc2ccc(O)cc2c1=O)C(=O)Nc1nc2ccccc2s1,u,n,n,n,n,9.2µM
O=C(c1ccc(OC2CCN(Cc3ccc(C(F)(F)F)cc3)CC2)cc1)N1CCCCC1,21µM,n,n,n,n,u
CCOC(=O)N1CCN(C(=O)c2cn(CC)c3ccc(S(=O)(=O)N4CCCCC4)cc3c2=O)CC1,n,n,n,n,u,n
Cc1nn(Cc2ccccc2Cl)c(C)c1NC(=O)c1ccn(C)n1,12µM,n,n,n,u,8.2µM
Cc1cc2c(cc(C(=O)OC(C)C(=O)NCc3ccc(F)cc3)n2C)o1 (configuration not stated),n,n,n,n,n,n
CCCn1nnc(NC(=O)C(C)C)n1,n,n,n,n,n,n
COc1cc(C(CC(=O)Nc2ccc(C)cn2)N2Cc3ccccc3C2=O)cc(OC)c1OC (configuration not stated),n,u,n,n,n,n
CCOc1ccc(-n2ccnc2SCC(=O)N2CCCc3ccccc32)cc1,u,n,n,n,11.6µM,u
CCCCNS(=O)(=O)c1ccc(S(=O)(=O)N2CCC3(CC2)OCCO3)cc1,u,n,n,n,16µM,n
O=C(c1cccc(C(=O)N(c2ccccn2)C2CCCCC2)c1)N(c1ccccn1)C1CCCCC1,9.2µM,n,n,n,n,12µM
COc1cccc(CNc2ncn[nH]2)c1OCc1ccc(F)cc1,n,n,n,n,n,n
